From PubChem
This is a sample that favours compounds with a hit; in the whole collection about 3.5% have one here.
JMJD2E inh = JMJD2E (human) inhibition. B2RXH2. JMJD2E catalytic domain, FDH-coupled NADH fluorescence (FDH is formaldehyde dehydrogenase). Potency, µM (doses to about 57.1 µM), for the others: at the top dose activity change, negative = inhibition, hits mostly inhibitors. 230,000 compounds, 1.6% hits. AID 2147; active = well fitted inhibition curve with a large enough effect, not every such curve was filed as active; inconclusive = small, poorly fitted or top-dose-only effect, or another doubt; inactive = no such curve, though single readings can be large or run the other way;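 also: 0% = wells with enzyme and -100% = buffer wells without enzyme; nearly all actives have a fitted effect of over 50% in size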
Tau fibril FP = inhibitors of human tau fibril formation; K18 P301L tau heparin fibrillization, Alexa594 FP, 6 h; Potency, µM (highest dose often 57.7 µM), without a hit: top-dose activity, negative = inhibition, most hits filed as inhibitors; 280,000 compounds, 0.39% hits; also: nearly all actives have a fitted effect of over 55% in size
Target sequence (P10636 561-689 P618L limits assumed): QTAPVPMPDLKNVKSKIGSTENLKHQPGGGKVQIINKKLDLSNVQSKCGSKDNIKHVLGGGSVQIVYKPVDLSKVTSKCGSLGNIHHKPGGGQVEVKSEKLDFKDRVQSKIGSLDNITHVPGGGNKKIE
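FP of Alexa 594-tau after heparin (20 uM) induction. Substrate: human K18 P301L, 15 uM unlabeled, 0.24 uM labeled. Buffer 100 mM sodium acetate pH 7. 6 hr, 37 C.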
Tau fluor counter = counter-screen for tau fibril formation inhibitors | tau K18 P301L Alexa594 fluorescence, heparin fibrillization | Potency, µM (series often up to 57.7 µM), for inactives: at the top dose activity change, negative = decrease | 280,000 compounds, 0.93% hits | AID 1463; also: nearly all actives have a fitted effect of over 55% in size
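Human K18 P301L tau (15 uM unlabeled plus 0.24 uM Alexa 594-labeled, final) in 100 mM sodium acetate pH 7 was mixed with compound and 20 uM heparin and incubated 6 hr at 37 C.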
Tau ThT inhib = blocks human tau fibril formation measured by thioflavin T; P10636; AID 1460; 270,000 compounds, 2.1% hits; Potency, µM (titrated, usually from 57.4 µM), without a hit: at the highest dose activity, negative = inhibition, hits mostly inhibitors; recombinant tau K18 P301L (four-repeat tau fragment), heparin-induced fibrillization, ThT fluorescence; also: nearly all actives have a fitted effect of over 55% in size
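Heparin-induced (20 uM) aggregation of recombinant human K18 P301L tau, 15 uM unlabeled with 0.24 uM labeled, pH 7 acetate buffer, 6 hr at 37 C with compound. Fibrils quantified by 30 uM ThT fluorescence after 1 hr ambient incubation.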
TRb-SRC2 inh = disrupts binding of human TR beta to SRC2. TRbeta-SRC2 peptide binding, fluorescence polarization; receptor liganded with 1 µM T3. 280,000 compounds, 0.065% hits. Potency, µM (highest dose often 106 µM), for the others: at the highest dose activity change, negative = inhibition, most hits filed as inhibitors. P10828;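 also: plate controls were bound peptide for no effect and peptide without receptor for full effect; nearly all actives have a fitted effect of over 50% in size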
Target sequence (P10828 whole entry, looked up): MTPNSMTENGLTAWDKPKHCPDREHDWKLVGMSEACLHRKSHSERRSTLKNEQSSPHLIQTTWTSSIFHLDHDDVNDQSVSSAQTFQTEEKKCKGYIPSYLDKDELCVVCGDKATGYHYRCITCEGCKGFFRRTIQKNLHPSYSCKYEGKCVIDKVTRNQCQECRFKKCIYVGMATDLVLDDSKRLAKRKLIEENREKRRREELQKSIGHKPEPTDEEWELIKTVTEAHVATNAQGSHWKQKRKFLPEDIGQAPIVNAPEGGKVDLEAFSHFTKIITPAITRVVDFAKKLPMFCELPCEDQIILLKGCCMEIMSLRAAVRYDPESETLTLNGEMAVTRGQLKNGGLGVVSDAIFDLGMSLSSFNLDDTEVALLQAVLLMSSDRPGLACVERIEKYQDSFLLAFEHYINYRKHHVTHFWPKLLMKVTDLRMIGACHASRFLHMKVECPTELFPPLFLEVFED
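Compounds were added to 0.6 uM TRb ligand-binding domain and 20 nM Texas Red-labeled SRC2 peptide in Tris buffer containing 1 uM T3, incubated 5 hr at ambient temperature, then read by fluorescence polarization.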
TexasRed fluor = counter-screen for TRb-SRC2 inhibitors: fluorescence interference | 280,000 compounds, 0.29% hits | TRb/SRC2 Texas Red total fluorescence interference | Potency, µM (highest dose often 106 µM), without a hit: at the top dose fluorescence change, negative = quenching; active = well fitted curve in either direction with a large enough effect; inconclusive = small, poorly fitted or top-dose-only effect
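Human TRβ ligand-binding domain (0.6 uM) and Texas Red SRC2 peptide (20 nM) in Tris buffer with 1 uM T3 and 5% DMSO were incubated with pinned compound for 5 hr at ambient temperature. Total fluorescence was computed as S + 2P (555/632 nm).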
* marks the source's active call; other numbers are inactive results; ? = inconclusive; / = not tested or not shown; ! = repeats disagree; [ ] = another dose, or the depositor's remark. Unless noted, calls follow the shape of the dose curve; as a rule, active = well fitted curve in the direction sought with a large enough effect; inconclusive = small, poorly fitted or top-dose-only effect, or another doubt; inactive = no such curve, though single readings can be large; an effect the other way counts as inactive or inconclusive. Unless noted, % is scaled to controls: 0 for no effect and ±100 for the full control effect; potency is read from the fitted curve at half-maximal effect.

SMILES | JMJD2E inh | Tau fibril FP | Tau fluor counter | Tau ThT inhib | TRb-SRC2 inh | TexasRed fluor
CN1CCN(c2ccc(/C=C3\C(=O)NC(=S)N(c4cccc(Br)c4)C3=O)o2)CC1 | -6% | -14% | -19% | 16µM* | 1% | -1%
O=C1C(Cl)=C(N2CCCCCC2)C(=O)N1c1ccccc1 | -10% | ? | ? | 25µM* | 10% | 3%
CC[C@]1(O)CC(O[C@@H]2CC(N(C)C)C(O)C(C)O2)c2c(cc3c(c2O)C(=O)c2c(O)ccc(O)c2C3=O)C1C(=O)OC (some centres not stated) | ? | -14% | ? | ? | 15% | 40µM*[fluorescent]
O=C(Cc1cc(=O)[nH][nH]1)N/N=C/c1cccc2ccccc12 | -25% | ? | ? | 3.2µM* | -4% | -6%
COc1ccc(-n2c(Cc3ccccc3)nc3ccccc3c2=O)cc1 | -10% | 3% | 0% | 0% | 1% | -3%
COc1ccc(OC)c(N2C(=O)NC(=O)/C(=C/c3ccc([N+](=O)[O-])s3)C2=O)c1 | 25µM* | 14µM* | ? | 13µM* | ? | 14%
C=C(CC1CC(O)[C@]2(C)OC3CC4OC5C[C@]6(C)O[C@]7(C)CCC8OC9C[C@]%10(C)OC%11C(C)=CC(=O)OC%11CC%10OC9C[C@@H](C)C8OC7CC6O[C@]5(C)C/C=C\C4OC3CC2O1)C(=O)O (some centres not stated) | 2% | 9% | 8% | -11% | 2% | 0%
O=[N+]([O-])C(Br)Br | / | / | / | / | 0% | -2%
NC(=O)c1ccc(OCC(O)CN2CC=C(c3ccc(F)cc3)CC2)cc1 (configuration not stated) | 3% | -2% | -5% | -14% | -2% | -29%
O=c1cc(CO)occ1O | 25µM* | -5% | -3% | -3% | 3% | 0%
CCOc1ccccc1C1SCC(=O)Nc2c1c(=O)[nH]n2C(CC)CC (configuration not stated) | 7% | -2% | 2% | -9% | -5% | -2%
Cc1cccc(-n2c(O)c(/C=N/Nc3nc4c(c(=O)n(C)c(=O)n4C)n3C)c(=O)[nH]c2=S)c1 | ? | ? | ? | 13µM* | -6% | 2%
O=C(Nc1ccc(Cl)c(C(F)(F)F)c1)NC1CC2CCCC(C1)N2Cc1ccccc1 (configuration not stated) | 5% | 28µM* | ? | -12% | -5% | -1%
CCOP(=O)(OCC)c1nc(-c2ccccc2)oc1NCc1ccccc1 | ? | -2% | -6% | -1% | -4%[53 µM] | -2%[53 µM]
Cn1c(=O)c2c(nc(N/N=C/c3c(O)n(C4CCCCC4)c(=S)[nH]c3=O)n2C)n(C)c1=O | ? | ? | ? | 16µM* | -3% | -4%
CN(C)/C=C1/C(=O)NC(=O)N(CCNc2ncc(C(F)(F)F)cc2Cl)C1=O | 62% | ? | -9% | 16µM* | 1% | -1%
CC1(C)C[C@H]2C=C(C=O)[C@]3(C=O)C[C@]3(C)[C@H]2C1 | -23% | ? | -26% | 14µM* | 1% | -8%
Cc1nn(CCC#N)c2c1P(=S)(N1CCCC1)OC(c1ccc(F)cc1)=N2 (configuration not stated) | -13% | ? | -25% | 32µM* | 2% | -3%
NC(=O)CSP(=O)(c1ccccc1)c1ccccc1 | -5% | ? | -15% | 28µM* | -2% | 2%
CCCNc1nc(OC)nc(N2CC3CC(C2)c2cccc(=O)n2C3)n1 (configuration not stated) | -5% | 0% | 2% | 1% | 2% | 3%
O=C(Nc1ccc(Cl)c(C(F)(F)F)c1)c1ccc2c(c1)CCN2S(=O)(=O)c1ccccc1 | / | ? | ? | 10% | -9% | -1%
CCOC(=O)c1ccc(NC(=O)c2cccn(Cc3ccccc3F)c2=O)cc1 | / | -5% | -16% | 2% | -1% | 6%
Nc1cc(Cl)ccc1O | / | / | / | / | -1% | -1%
COc1ccc(/C=C/C(=O)c2c(O)n(CCC3=CCCCC3)c(=O)[nH]c2=O)cc1 | 4% | -11% | -11% | ? | 2% | 7%
COc1ccccc1C1=NOC(COC(=O)c2ccc([N+](=O)[O-])cc2)C1 (configuration not stated) | 5% | -1% | ? | ? | -7% | -3%
SMILES | JMJD2E inh | Tau fibril FP | Tau fluor counter | Tau ThT inhib | TRb-SRC2 inh | TexasRed fluor
CN1C(=O)NC(=O)/C(=C\C=C\c2ccccc2[N+](=O)[O-])C1=O | ? | ? | -22% | 25µM* | -8% | -2%
CCOC(=O)C1=C(C)OC(N)=C(C(=O)OCC)C12C(=O)Nc1ccc(Br)cc12 (configuration not stated) | 7% | -15% | -24% | ? | -13% | -3%
NCCc1cccc(O)c1 | / | 0% | 2% | 7% | 2% | -1%
CCN1C(=O)/C(=C\c2ccc([N+](=O)[O-])s2)C(=O)NC1=S | 2.5µM* | ? | ? | 3.5µM* | 10% | 1%
COc1ccc(N2C(=O)C(Cl)=C(N3CCN(Cc4ccccc4)CC3)C2=O)cc1 | 1% | 28µM* | -30% | 25µM* | 3% | 0%
CN1CCCCC1c1ccc(-c2cccnc2)nc1 (configuration not stated) | ? | 4% | 2% | -4% | 8% | 0%
COC(=O)C1C=C2c3cccc4[nH]cc(c34)CC2N(C)C1 (configuration not stated) | ? | ? | ? | 18µM* | -13% | 24%
Nc1nc(N)nc(N)n1 | / | / | / | / | 2%[201 µM] | -4%[201 µM]
CNc1cc(Cl)c2nonc2c1[N+](=O)[O-] | -4% | -9% | ? | 11µM* | 2% | -4%
CN1C(=O)/C(=C/c2ccc(N3CCCCCC3)o2)C(=O)NC1=S | 1% | -2% | -12% | 14µM* | 6% | 2%
Cc1ccc(-n2c(/C=C/c3ccccc3)nc3ccccc3c2=O)cc1Cl | / | -10% | -4% | 2% | 1% | 0%
Cc1cc(C=C2C(=O)N(C)C(=S)N(C)C2=O)c(C)n1C1CCCCC1 | 6% | -10% | -19% | ? | 6% | 3%
